According to PubChem BioAssay:

Experiment: MRP1 drug-resistance reversers in H69AR cells – cell-based, doxorubicin co-treatment, pilot screen (AID 601)
Conditions: H69AR cells, CellTiter-Glo, 72 h; compound alone cytotoxicity; at 10 µM

Q: For `Cc1ccc2c(c1C)NC(C(=O)O)C1CC=CC21` (stereo not given), which viability is on record?
A: Its viability is 98.2%.

Q: With `Cc1cc(C)cc(OCC(=O)NC2=NCCS2)c1` as the compound, how does the viability read?
A: The viability was 96.1%.

Q: For `COc1cccc(NS(=O)(=O)c2ccc3[nH]cc(C(=O)NC4CC4)c(=O)c3c2)c1`, which viability is on record?
A: Its viability is 70.1%.

Q: Which viability does the source give for `COc1ccc(OC)c(NC(=O)C2C3CC4OC(=O)C2C4C3)c1` (stereo not given) here?
A: The viability was 98.3%.

Q: With `CN(C)C(=O)COc1ccc2cc(-c3ccccc3)c(=O)oc2c1` as the compound, how does the viability read?
A: Its viability is 90.7%.

Q: With `CC1CN(CC(O)COc2ccccc2C(C)(C)C)CC(C)O1` (stereo not given) as the compound, how does the viability read?
A: The viability was 78%.

Q: For `CN(C)CCCN1c2ccccc2CCc2ccc(Cl)cc21`, which viability is on record?
A: The viability was 65.2%.

Q: Which viability does the source give for `COc1ccc(NC(=O)c2oc3ccccc3c2NC(=O)c2ccco2)cc1` here?
A: Its viability is 78.4%.

Q: Which viability does the source give for `CC1(C)SC2[C@H](NC(=O)C(NC(=O)N3CCNC3=O)c3ccccc3)C(=O)N2C1C(=O)O` (stereo not given in full) here?
A: Its viability is 95.3%.

Q: For `CC(=O)OC1CSc2nc3ccccc3n2C1` (stereo not given), which viability is on record?
A: Its viability is 93.4%.

Q: For `O=S(=O)(NCC1CCCO1)c1ccc2c(c1)OCCO2` (stereo not given), which viability is on record?
A: The viability was 97.6%.

Q: Which viability does the source give for `O=c1c2ccccc2c(/C=N/n2cnnc2)c(O)n1-c1ccccc1` here?
A: The viability was 100%.

Q: Which viability does the source give for `COc1ccc(C2=CC(=O)OC3(CCCCC3)O2)cc1` here?
A: Its viability is 56.5%.

Q: With `CCCC1(C(=O)OC)NC(c2cc(OC)c(OC)c(OC)c2)C2C(=O)N(CC)C(=O)C21` (stereo not given) as the compound, how does the viability read?
A: The viability was 88.9%.

Q: Which viability does the source give for `C#CCN(C)Cc1ccccc1` here?
A: Its viability is 93.8%.

Q: With `CCOC(=O)CSc1nc2sc(C)c(C)c2c(=O)[nH]1` as the compound, how does the viability read?
A: The viability was 92.2%.

Q: For `c1coc(CN(Cc2cccs2)Cc2nnnn2C2CCCCC2)c1`, which viability is on record?
A: The viability was 75.7%.

Q: For `CCn1cnc2sc(C(=O)Nc3ccc4c(c3)OCO4)c(C)c2c1=O`, which viability is on record?
A: The viability was 94%.

Q: With `COc1ccc(CCN(Cc2cc3cccc(C)c3[nH]c2=O)C(=O)N2CCCC2)cc1OC` as the compound, how does the viability read?
A: Its viability is 98.8%.

Q: For `COCCCNC(=O)C1CCN(C(=O)Nc2ccc(Cl)cc2)CC1`, which viability is on record?
A: Its viability is 99%.

Q: With `CC1(C)CC(=O)C(C=NC(CCC(N)=O)C(=O)O)=C(O)C1` (stereo not given) as the compound, how does the viability read?
A: Its viability is 91.9%.

Q: For `O=c1c(O)c(-c2ccc(O)cc2O)oc2cc(O)cc(O)c12`, which viability is on record?
A: Its viability is 97.4%.

Q: For `CNC(=O)OC(C)CNS(=O)(=O)c1ccc(C)cc1` (stereo not given), which viability is on record?
A: The viability was 97%.

Q: For `Cc1ccc(S(=O)(=O)N2CCN(c3nc(C(C)C)c4c(c3C#N)CC(C)(C)OC4)CC2)cc1`, which viability is on record?
A: The viability was 79.6%.

Q: With `Cc1ccc(Cl)cc1N1CCN(C(=O)CN2C(=O)c3cccc4cccc2c34)CC1` as the compound, how does the viability read?
A: Its viability is 72.1%.

Q: For `Cc1ccc2c(CC(=O)OCc3csc(C)n3)coc2c1`, which viability is on record?
A: Its viability is 98.5%.

Q: With `CC(C)(C)n1ncc2c(=O)n(CC(=O)NCc3ccccc3)cnc21` as the compound, how does the viability read?
A: The viability was 15.5%.

Q: For `COc1ccc(OCC(=O)Nc2ccc(N3CCOCC3)c(Cl)c2)cc1`, which viability is on record?
A: Its viability is 90.3%.

Q: With `O=C(Nc1ccccc1-c1ccccc1)NC1CCN(C(=O)N2CCOCC2)CC1` as the compound, how does the viability read?
A: The viability was 103%.

Q: Which viability does the source give for `O=C1[C@@H]2C(c3ccccc3Cl)=NO[C@@H]2C(=O)N1Cc1ccccc1` here?
A: Its viability is 104%.

Q: With `CC(=O)c1ccc(NC(=O)CCc2c(C)nc3ncnn3c2C)cc1` as the compound, how does the viability read?
A: The viability was 93.1%.

Q: For `Cc1nc2scc(-c3ccco3)c2c(=O)n1/N=C/N(C)C`, which viability is on record?
A: Its viability is 95.3%.

Q: Which viability does the source give for `O=C(O)c1ccc(COc2ccc(Cl)cc2)o1` here?
A: Its viability is 98.1%.

Q: With `Cn1cc(C(=O)NC2CCCCCCC2)c(=O)c2cc(S(=O)(=O)N3CCCC3)ccc21` as the compound, how does the viability read?
A: Its viability is 90.9%.

Q: For `Cc1ccc(C2=N/C(=C/N3CCOCC3)C(=O)O2)cc1`, which viability is on record?
A: The viability was 90.6%.

Q: For `CCc1ccccc1NC(=O)C(CC)Sc1nc2cc3c(cc2c(=O)n1Cc1ccco1)OCO3` (stereo not given), which viability is on record?
A: The viability was 28.3%.

Q: Which viability does the source give for `Cc1cc(C(=O)NCc2cccnc2)no1` here?
A: Its viability is 99.2%.

Q: Which viability does the source give for `Cc1cc(/C=N\O)c(C)n1-c1ccncc1` here?
A: Its viability is 91.4%.

Q: For `O=C(Cn1c(=O)n(CC2CCCO2)c(=O)c2ccccc21)c1ccccc1` (stereo not given), which viability is on record?
A: Its viability is 81.5%.

Q: With `O=C(c1ccco1)N1CCN(CC2CC3C=CC2C3)CC1` (stereo not given) as the compound, how does the viability read?
A: Its viability is 95.8%.
